Source: PubChem BioAssay
The list is not random: actives were taken first. Their share in the collection is about 1.2%.
TSG101-PTAP inh: blocks PTAP/TSG101 interaction to inhibit HIV-1 budding. Fluorescence polarization, FITC-PTAP peptide / Tsg101 binding. Potency, µM (series often up to 115 µM), without a hit: top-dose activity change, negative = inhibition, usual class: inhibitors. 340,000 tested, under 10 active. AID 493005; active means well fitted inhibition curve with a large enough effect in the main read-out, with a control signal flat, not every such curve was filed as active; inconclusive means small, poorly fitted or top-dose-only effect, or effect the other way, or a change in a side signal; inactive means no such curve, though single readings can be large or run the other way; further: potency means the concentration at half of the fitted maximal effect; % of control where 0% means no effect
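Steps: Tsg101 binding domain dispensed (10 uM final), compounds pinned in DMSO, FITC-labeled PTAP-motif peptide added (50 nM final); after 20 min binding at room temperature, polarization measured.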
Tb PFK block: inhibitors of T. brucei phosphofructokinase; O15648; T. brucei PFK, ADP-Glo luminescence; Potency, µM (series often up to 57.5 µM), without a hit: at the highest dose activity, negative = inhibition, hits mostly inhibitors; actives 0.17% (n = 330,000); active means well fitted inhibition curve with a large enough effect; inconclusive means small, poorly fitted or top-dose-only effect, or effect the other way;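 further: potency means the concentration at half of the fitted maximal effect; 0% = uninhibited 1x PFK enzyme wells and -100% = no-enzyme wells; nearly all actives have a fitted effect of over 60% in size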
Target sequence (O15648 whole entry, looked up): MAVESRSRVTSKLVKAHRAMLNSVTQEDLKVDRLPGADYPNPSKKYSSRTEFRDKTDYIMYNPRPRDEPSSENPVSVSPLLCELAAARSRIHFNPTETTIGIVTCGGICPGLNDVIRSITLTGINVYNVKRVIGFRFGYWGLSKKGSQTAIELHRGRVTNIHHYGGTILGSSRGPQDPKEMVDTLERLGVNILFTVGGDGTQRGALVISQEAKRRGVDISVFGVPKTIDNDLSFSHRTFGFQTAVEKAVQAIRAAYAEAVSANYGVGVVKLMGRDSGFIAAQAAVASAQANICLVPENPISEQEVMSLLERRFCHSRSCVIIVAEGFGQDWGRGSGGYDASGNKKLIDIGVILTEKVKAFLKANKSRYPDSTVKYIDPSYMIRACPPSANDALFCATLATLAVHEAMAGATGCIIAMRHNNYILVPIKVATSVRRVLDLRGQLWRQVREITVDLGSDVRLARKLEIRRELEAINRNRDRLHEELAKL
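In TEA buffer at pH 8.0 with 5 mM MgCl2, enzyme (1.25 nM) converted F6P (0.5 mM) and ATP (0.1 mM) for 45 min at room temperature. ADP product was read by luciferase luminescence.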
hERG WT inh: KCNH2 (human, wildtype) channel inhibition. U2OS, BacMam KCNH2, thallium flux FluxOr; stronger effect = lower value. actives 0.37% (n = 340,000). activity change, % at 1.84 µM;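 active means maximum activity change below -70%; inconclusive means maximum activity change between -70% and -50%; inactive means maximum activity change above -50%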; further: on the % scale 0 is the no-effect control and ±100 the full control effect
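U2OS cells transduced with wild-type KCNH2 virus are loaded with FluxOr dye for 45 min, and thallium flux is measured in kinetic reads before and after stimulation buffer. Rate constants are normalized to DMSO controls.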
KCNH2 3.1 block: inhibitors of human KCNH2 3.1 potassium channel isoform. U2OS KCNH2 3.1, thallium flux FluxOr; stronger effect = lower value. activity change, % (tested at about 1.8 µM). actives 0.95% (n = 340,000). AID 720553;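 active means maximum activity change below -70%; inconclusive means maximum activity change from -70% to -50%; inactive means maximum activity change above -50%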;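 further: thallium influx rate constant from kinetic fluorescence after stimulation buffer; on the % scale 0 is the no-effect control and ±100 the full control effect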
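Steps: virus added to U2OS suspension (4 h, RT, dark); medium with 10% FBS added, cells plated, 37 C overnight; FluxOr/Red40 loading buffer 45 min RT; stimulation buffer, 2 min kinetic read; rate constant normalized.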
Numbers without * were called inactive; ? = inconclusive; · = no result shown.

SMILES | TSG101-PTAP inh | Tb PFK block | hERG WT inh | KCNH2 3.1 block
Cc1ccc(OCCN2CCN(c3nc(NCc4ccco4)c4ccccc4n3)CC2)cc1 | 0.6% | -1.2% | -131.3* | -104.0*
Cc1noc(C)c1CSc1nc2sc3c(c2c(=O)n1C)CCCC3 | -2.9% | -0.1% | 7.7 | -102.0*
CN1CCC(CO)(Cc2ccccc2)CC1 | -6.9% | 1.6% | -8.8 | -27.3
COc1ccc(Cn2c(=N)c(C(=O)NCC3CCCO3)cc3c(=O)n4ccccc4nc32)cc1 (stereo not drawn) | -2.9% | -0.3% | 4.8 | -7.1
CC(NC(=O)CNC(=O)c1ccccc1F)c1ccc(-n2ccnc2)cc1 (stereo not drawn) | -4.3% | 9.4% | 7.5 | 14.7
COc1ccc(CCNCC(=O)Nc2ccc(C)c(Br)c2)cc1OC | -3.7% | -2.7% | 12.8 | -72.2*
CC(NC(=O)c1cccs1)c1ccccc1 (stereo not drawn) | -0.6% | · | 5.6 | -95.1*
COc1cccc(CC2(CO)CCCN(Cc3ccc(OC)c(C)c3OC)C2)c1 (stereo not drawn) | 0.6% | 0.8% | -79.2* | -112.7*
O=C(NCCCN1CCc2ccccc2C1)Nc1ccc(Br)cc1 | -1.7% | -8.6% | 3.8 | -80.3*
CCCn1c(SCC(=O)N(C)CC(=O)Nc2ccc(C)cc2)n[nH]c1=O | -11.2% | -4.0% | -3.0 | -1.6
Cc1nnc2n(c1=O)C(CS(=O)(=O)c1ccc3ccccc3c1)CS2 (stereo not drawn) | -0.8% | -4.7% | 8.6 | 21.9
COc1ccccc1NC(=O)N(C)C[C@@H]1OCc2cnnn2CCCC(=O)N([C@@H](C)CO)C[C@H]1C | · | · | -1.8 | 5.8
Cc1ccc(C(c2cc(Br)ccc2O)N2CCSCC2)cc1 (stereo not drawn) | 1.1% | 0.0% | -40.5 | -5.6
OC(COc1ccc(F)cc1)CN1CCN(CC(O)COc2ccc(F)cc2)CC1 (stereo not drawn) | -1.3% | -1.7% | -28.6 | -74.3*
COc1ccc(CCN(C)C2CCCN(S(=O)(=O)c3ccccc3)C2)cc1OC (stereo not drawn) | -10.2% | -9.7% | 8.0 | -31.2
COc1cccc(C(=O)NCCCN2CCN(CCCNC(=O)c3cccc(OC)c3)CC2)c1 | -2.0% | -4.6% | ? | -76.0*
O=C(NCCCO)c1ccc2nc(-c3ccco3)c(-c3ccco3)nc2c1 | -3.1% | -17.0% | 3.6 | -2.1
O=C(NCC1CCCO1)c1ccc2c(c1)S(=O)(=O)c1ccccc1C2=O (stereo not drawn) | -6.5% | · | -9.0 | 11.1
Cc1ccc(C)n1-c1cccc(C(=O)O)c1 | · | 10.7µM* | · | ·
Cc1ccc(C2=NN=C(NC(=O)C(F)(F)F)SC2)cc1 | -4.1% | -9.0% | -2.7 | 9.1
CC(Nc1ccc(Br)cn1)c1cc(Cl)ccc1O (stereo not drawn) | -2.3% | -5.5% | -31.3 | -72.1*
Cc1ccc2oc(=O)n(CC(=O)N3CCOCC3)c2c1 | -6.5% | 3.4% | -142.0* | -8.4
Cc1ccc(S(=O)(=O)N2CCCCC2)cc1NC(=O)c1ccncc1 | 2.1% | 0.0% | -13.1 | 3.8
COc1ccc(CCNC(=O)C(=O)NCC2CCCN2S(=O)(=O)c2ccccc2)cc1OC (stereo not drawn) | -0.8% | -13.5% | -5.4 | -7.8
O=C(N/N=C/c1ccccn1)c1cccc([N+](=O)[O-])c1 | 1.1% | 4.3% | 3.4 | -5.5
COc1ccc(Cn2nnnc2C(c2ccc3ncccc3c2)N2CCN(C3CCCCC3)CC2)cc1 (stereo not drawn) | -0.5% | 0.0% | -1.3 | -43.5
C=CCn1c(SCc2cccnc2)nnc1-c1ccncc1 | -6.9% | -0.6% | 8.0 | -3.3
COc1ccc(C(=O)C2CCCN(Cc3cccn3-c3ccc(Cl)cn3)C2)c(OC)c1 (stereo not drawn) | -1.8% | -6.8% | -30.4 | -72.6*
CC1CCCCC1NC(=O)Cn1cc([N+](=O)[O-])ccc1=O (stereo not drawn) | 0.1% | -3.4% | -0.6 | 7.0
